# Activity calls are given as the source filed them. How the source made its calls: active means hit-call score of the fitted dose curve at least 0.9, where 1 is the maximum; inactive means score below 0.9.
# Target: CCAAT/enhancer-binding protein beta (Homo sapiens) (UniProt P17676)
# Test: ATG_C_EBP_CIS: Attagene CIS-FACTORIAL HepG2 Assay for human CCAAT/Enhancer Binding Protein (C/EBP) beta (AID 2282927)
# Conditions: HepG2 Attagene cis-factorial transcription factor reporter; actives raise or lower the signal
# Method: ATG_CIS is a cell-based, multiplexed-readout assay that uses HepG2, a human liver cell line, with measurements taken at 24 hours after chemical dosing in a 24-well plate.ATG_C_EBP_CIS is one of 52 assay component(s) measured or calculated from the ATG_CIS assay. It is designed to make measurements of mRNA induction, a form of inducible reporter, as detected with fluorescence intensity signals by Reverse transcription polymerase chain reaction (RT-PCR) and Capillary electrophoresis technology.Data from the assay component ATG_C_EBP_CIS was analyzed into 1 assay endpoint. This assay endpoint, ATG_C_EBP_CIS, was analyzed with bidirectional fitting relative to DMSO as the negative control and baseline of activity. Using a type of inducible reporter, measures of mRNA for gain or loss-of-signal activity can be used to understand the reporter gene at the transcription factor-level as they relate to the gene CEBPB. Furthermore, this assay endpoint can be referred to as a primary readout, because this assay has produced multiple assay endpoints where this one serves a reporter gene function. To generalize the intended target to other relatable targets, this assay endpoint is annotated to the dna binding intended target family, where the subfamily is basic leucine zipper.
# Human liver HepG2 cells are transiently transfected with multiple reporter transcription units (MRTUs) in 6-well plates using FuGene 6 reagent (Roche; 3 ml FuGene/1 mg DNA). The MRTU constructs are regulated by a cis-regulating element (promoter). […] A major difference between the CIS and TRANS system is that in CIS activities of endogenous TFs are measured, whereas the TRANS assay evaluates changes in activities of exogenous, chimeric NR-Gal4 proteins. […] At the end of 24 hour incubation, total RNA was isolated using TriZol reagent (Invitrogen). The isolated RNA is then reverse-transcribed using oligo(dT) primer and Mo-MLV reverse transcriptase (Invitrogen) with DNAse I (Ambion) treatment for 30 min. The one-tenth of the produced cDNA was amplified by PCR using Taq DNA polymerase (Invitrogen) and two reporter sequence-specific primers. The PCR products were fluorescently labeled by primer extension with 6-arboxyfluorescein (6-FAM) 5'-labeled reporter sequence-specific primer (2 min at 95 C, 20 s at 68 C and 10 min at 72 C) and these products were digested with 5U of HpaI (New England Biolabs) for 2h at 37 C. The fragments were purified using Qiaquick PCR columns (Qiagen), analyzed on an ABI 3130xL genetic analyzer (Applied Biosystems) with peak positions identified by using a set of X-rhodamine (ROX)-labeled MapMarker1000 molecular weight standards (BioVentures). The raw capillary electrophoresis data was processed using Attagraph software (Attagene).
# Chain of CCAAT/enhancer-binding protein beta (Homo sapiens) (P17676 whole entry, looked up): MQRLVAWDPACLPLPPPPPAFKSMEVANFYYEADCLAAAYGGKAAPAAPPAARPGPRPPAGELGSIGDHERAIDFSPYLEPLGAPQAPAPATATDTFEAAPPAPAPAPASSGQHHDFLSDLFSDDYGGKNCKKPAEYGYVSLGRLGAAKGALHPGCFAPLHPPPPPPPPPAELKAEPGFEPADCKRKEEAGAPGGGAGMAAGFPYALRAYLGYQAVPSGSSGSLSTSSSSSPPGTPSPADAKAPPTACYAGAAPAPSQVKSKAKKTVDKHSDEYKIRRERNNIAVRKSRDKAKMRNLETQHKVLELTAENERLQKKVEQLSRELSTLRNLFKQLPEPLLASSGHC
SMILES,outcome,AC50
Cc1nc(-c2ccc3c(c2)CCN(CCC2CCC(NC(=O)/C=C/c4ccc(F)cc4)CC2)CC3)no1 (stereo not given),inactive,
Oc1ccc2c(c1)OC[C@@H](N1CCC(O)(c3ccc(F)cc3)CC1)[C@H]2O,inactive,
CCCCCCCCCCC,inactive,
Cc1ccc(Cl)cc1,inactive,
Cc1ccc(C(C)C)c(O)c1,inactive,
CCCCCCC(=O)OCC,inactive,
Cc1oc(-c2ccccc2)nc1CCOc1cccc2c1ccn2CCC(=O)O,inactive,
CCOC(=O)C(C)(C)Oc1ccc(Cl)cc1,inactive,
COc1cc(S(=O)(=O)O)c(C)cc1N=Nc1c(O)ccc2cc(S(=O)(=O)O)ccc12,inactive,
CC1(C)NC(=O)NC1=O,inactive,
Nc1nc(N)c2nc(CNc3ccc(C(=O)N[C@@H](CCC(=O)O)C(=O)O)cc3)cnc2n1,inactive,
NCC1(Cc2noc(=O)[nH]2)CCCCC1,inactive,
c1cc(-c2ccncc2)ccn1,inactive,
COC(=O)c1ccc(O)cc1,inactive,
C[Si]1(C)O[Si](C)(C)O[Si](C)(C)O[Si](C)(C)O1,inactive,
CC(=O)OC/C=C(\C)CCC=C(C)C,inactive,
Cc1ccc(N(C)C)cc1,inactive,
CCOc1ccc2c(c1)C(C)=CC(C)(C)N2,inactive,
Cc1nc(C)nc(N2C[C@@H](C)N(c3ccnc([C@@H](C)O)n3)[C@@H](C)C2)n1,inactive,
COCCOCCOC,inactive,

SMILES,outcome,AC50
Cc1cccc([N+](=O)[O-])c1C,inactive,
Cc1ccccc1Cl,inactive,
CNC(=O)[C@H]1O[C@@H](n2cnc3c(NCc4cc(Cl)ccc4OCc4cc(C)no4)ncnc32)[C@H](O)[C@@H]1N,inactive,
CC(CO)OC(C)CO (stereo not given) (tested in a mixture with another compound),inactive,
CCCCCCCCCCCCCCCC,inactive,
O=c1[nH]cc(F)c(=O)[nH]1,inactive,
CC(C)c1ccc(C(=O)N=C(N)N)cc1S(C)(=O)=O,inactive,
CC(=O)C(C)=CC1C(C)=CCCC1(C)C (stereo not given),inactive,
CCCCCCCCCCCCCCCCCC(=O)O,inactive,
Nc1ccccc1N,,54.2 µM (active)
CC(C)(C)c1cc(O)c(C(C)(C)C)cc1O,,89.1 µM (active)
NS(=O)(=O)c1cc2c(cc1Cl)NCNS2(=O)=O,inactive,
O=C(O)Cc1ccccc1Nc1c(Cl)cccc1Cl,inactive,
COc1ccc2c(c1)c(CC(=O)O)c(C)n2C(=O)c1ccc(Cl)cc1,inactive,
COc1cc(C=O)ccc1O,inactive,
COc1ccc(C)cc1N,inactive,
C1CCC(SSC2CCCCC2)CC1,inactive,
COc1ccc(S(=O)(=O)N2C(=O)[C@@](c3ccccc3OC)(N3C[C@H](O)C[C@H]3C(=O)N(C)C)c3cc(Cl)ccc32)c(OC)c1,inactive,
CC(=O)OCCOCCOCCOC(C)=O,inactive,
NCCO,inactive,

# Source: PubChem BioAssay (EPA / NIEHS)
